Measurements from the supplement of paper PMC3414501.
Structures can show the parent of a compound that is named as a salt. A number with no mark means an inactive call.

Tests used:
[1] = tested on: S. cerevisiae SK1 pCDA2-eGFP (USY613), sporulating; assay: CDA2-GFP sporulation assay sensitivity score (z-score vs DMSO controls); higher = stronger inhibition of sporulation, active = hit call of the paper;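 further: active if sensitivity score above 5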
[2] = tested on: S. cerevisiae NKY1551 his4x/his4B, sporulating; assay: HIS4 meiotic recombination assay sensitivity score (z-score vs DMSO controls); higher = stronger inhibition of sporulation/recombination, active = hit call of the paper;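 further: active if sensitivity score above 5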
[3] = tested on: S. cerevisiae AD1-9 (efflux-pump deficient), vegetative growth in YPD; assay: growth sensitivity score (doubling time z-score vs DMSO controls); higher = slower growth, strongly negative scores also mark growth inhibition (complete suppression), active = hit call of the paper
In short: (§1)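 Optical density of Saccharomyces cerevisiae cultures in microtiter plates was followed every 15 min for 24 hours after seeding at an OD600 of 0.065. Eight solvent-only wells were run per experiment. Growth sensitivity scores were found by subtracting the solvent-only mean from the compound mean and dividing by the solvent-only standard deviation.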

[4] = tested on: S. cerevisiae BY4741 (wild-type), vegetative growth in YPD; assay: as above
In short: as §1

Row | Compound | CDA2-GFP sporulation assay sensitivity score [1] | HIS4 meiotic recombination assay sensitivity score [2] | growth sensitivity score [3] | growth sensitivity score [4]
1 | CC=CC(=O)N(CC)c1ccccc1C [Crotamiton] (stock concentration (mM, diluted 1:100): 10.3) | 2.32 | 3.54 | 0.99 | -0.07
2 | CN(C)CCOc1ccc(/C(=C(/CCCl)c2ccccc2)c2ccccc2)cc1 [Toremifene citrate] (stock concentration (mM, diluted 1:100): 10) | – | 3.57 | – | –
3 | CCC(C)n1ncn(-c2ccc(N3CCN(c4ccc(OCC5COC(Cn6cncn6)(c6ccc(Cl)cc6Cl)O5)cc4)CC3)cc2)c1=O (stereo not given) [Itraconazole] (stock concentration (mM, diluted 1:100): 10.1) | 0.16 | -1.94 | 21.4 (active) | 10.9 (active)
4 | CCCCCCNC(=O)n1cc(F)c(=O)[nH]c1=O [Carmofur] (stock concentration (mM, diluted 1:100): 10.3) | 0.49 | -2.78 | 22.8 (active) | 37.2 (active)
5 | CCC(=O)O[C@]1(C(=O)SCF)[C@H](C)C[C@H]2[C@@H]3C[C@H](F)C4=CC(=O)C=C[C@]4(C)[C@@]3(F)[C@@H](O)C[C@@]21C [Fluticasone propionate] (stock concentration (mM, diluted 1:100): 10) | -2.57 | -1.24 | -1.65 | -0.58
6 | Cc1ncc([N+](=O)[O-])n1CC(C)O (stereo not given) [Secnidazole] (stock concentration (mM, diluted 1:100): 10) | 0.94 | 0.68 | -0.44 | -0.7
7 | CC(=O)Nc1ccc(CC(=O)O)cc1 [Actarit] (stock concentration (mM, diluted 1:100): 10) | 0.84 | 0.62 | 0.98 | -2
8 | CCCc1nc2c(C)cc(-c3nc4ccccc4n3C)cc2n1Cc1ccc(-c2ccccc2C(=O)O)cc1 [Telmisartan] (stock concentration (mM, diluted 1:100): 10) | -1.44 | -1.16 | 43.7 (active) | 85.7 (active)
9 | CCCCC[C@H](O)/C=C/[C@H]1[C@H](O)CC(=O)[C@@H]1CCCCCCC(=O)O [Prostaglandin E1] (stock concentration (mM, diluted 1:100): 10) | 6.45 | 1.5 | 0.11 | -0.67
10 | CO[C@H]1/C=C/O[C@@]2(C)Oc3c(C)c(O)c4c(c3C2=O)C2=NC3(CCN(CC(C)C)CC3)NC2=C(NC(=O)/C(C)=C\C=C\[C@H](C)[C@H](O)[C@@H](C)[C@@H](O)[C@@H](C)[C@H](OC(C)=O)[C@@H]1C)C4=O [Rifabutin] (stock concentration (mM, diluted 1:100): 10) | 6 | -1.4 | 1.43 | 0.72
11 | CCOC(=O)[C@@]1(CCCCCCOc2ccc(Cl)cc2)CO1 [Etomoxir] (stock concentration (mM, diluted 1:100): 10) | 5.49 | -1.14 | 8.16 (active) | 1.54
12 | COc1ccccc1OCC(O)CN1CCN(CC(=O)Nc2c(C)cccc2C)CC1 (stereo not given) [Ranolazine dihydrochloride] (stock concentration (mM, diluted 1:100): 8.6) | -1.05 | -1.05 | -1.41 | -0.31
13 | CC(N/C(=N\C#N)Nc1ccncc1)C(C)(C)C (stereo not given) [Pinacidil monohydrate] (stock concentration (mM, diluted 1:100): 10) | 1.62 | -1.38 | -0.96 | 1.52
14 | CNCC[C@H](Oc1cccc2ccccc12)c1cccs1 [Duloxetine] (stock concentration (mM, diluted 1:100): 10) | 1.64 | -1.33 | 99.6 (active) | 11 (active)
15 | CC[C@H](C)C(=O)O[C@H]1CCC=C2C=C[C@H](C)[C@H](CC[C@@H]3C[C@@H](O)CC(=O)O3)[C@H]21 [Mevastatin] (stock concentration (mM, diluted 1:100): 10) | 0.51 | 1.32 | 130 (active) | 2.89 (active)
16 | CO[C@H]1O[C@@H]2O[C@@]3(C)CC[C@H]4[C@H](C)CC[C@@H]([C@H]1C)[C@@]24OO3 [Artemether] (stock concentration (mM, diluted 1:100): 10) | 7.92 | -0.64 | 9.66 (active) | 17.6 (active)
17 | CCOC(=O)O[C@]1(C(=O)OCCl)CC[C@H]2[C@@H]3CCC4=CC(=O)C=C[C@]4(C)[C@H]3[C@@H](O)C[C@@]21C [Loteprednol etabonate] (stock concentration (mM, diluted 1:100): 10) | 0 | -0.2 | 5.74 (active) | 0.91
